Measurements reported in PubChem BioAssay AID1159580 (chemical genetic matrix, 2015).
Hit rate of the full screen: of about 5,500 compounds, about 2,000 (36%) were called active. About 18% were inconclusive and are not listed. Rule as the data show it: active = normalized growth mostly below about 0.91 (no sharp cut-off); inconclusive = no clear call, values can overlap the other calls; inactive = mostly above about 0.92. This is one part of the list.

Experiment: chemical genetic growth profiling, strain panel (AID 1159580);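 also: tested at 20 µM; growth read once vehicle control cultures reached saturation at 30 °C; 1 = growth at the plate median or of vehicle wells; lower values mean less growth of the strain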
Settings: growth OD
[1] = S. cerevisiae deletion strains, locus YJR075W, strain HOC1, active compounds read low
[2] = S. cerevisiae deletion strains, locus YNL153C, strain GIM3, active compounds read low
[3] = S. cerevisiae deletion strains, locus YPL055C, strain LGE1, active compounds read low
[4] = S. cerevisiae deletion strains, locus YPL241C, strain CIN2, active compounds read low
[5] = S. cerevisiae deletion strains, locus YDL101C, strain DUN1, active compounds read low
[6] = S. cerevisiae deletion strains, locus YHR030C, strain SLT2, active compounds read low

Measured: normalized growth

COCC(=O)O[C@]1(CCN(C)CCCc2nc3ccccc3[nH]2)CCc2cc(F)ccc2[C@@H]1C(C)C
inactive: S. cerevisiae deletion strains, locus YAL040C, strain CLN3, active compounds read low 1 | S. cerevisiae deletion strains, locus YCL061C, strain MRC1 (second series), active compounds read low 1 | S. cerevisiae deletion strains, locus YDR363W, strain ESC2, active compounds read low 1 | S. cerevisiae deletion strains, locus YER002W, strain NOP16, active compounds read low 1.02 | [1] 0.967 | [2] 0.941 | S. cerevisiae deletion strains, locus YNL175C, strain NOP13, active compounds read low 1.03 | S. cerevisiae deletion strains, locus YNL197C, strain WHI3, active compounds read low 1.04 | S. cerevisiae deletion strains, locus YNL224C, strain SQS1, active compounds read low 1.03 | S. cerevisiae deletion strains, locus YOR083W, strain WHI5 (second series), active compounds read low 1.03 | [3] 0.929 | [4] 0.985

O=C(O)CCNC(=S)Nc1cccc(C(F)(F)F)c1
inactive: S. cerevisiae deletion strains, locus YAL013W, strain DEP1, active compounds read low 0.998 | S. cerevisiae deletion strains, locus YBR229C, strain ROT2, active compounds read low 1.01 | S. cerevisiae deletion strains, locus YCL061C, strain MRC1, active compounds read low 0.99 | [5] 1.01 | S. cerevisiae deletion strains, locus YDL134C, strain PPH21, active compounds read low 0.983 | S. cerevisiae deletion strains, locus YDR150W, strain NUM1, active compounds read low 1.03 | S. cerevisiae deletion strains, locus YEL061C, strain CIN8, active compounds read low 1.02 | S. cerevisiae deletion strains, locus YGR078C, strain PAC10, active compounds read low 1.01 | S. cerevisiae deletion strains, locus YGR229C, strain SMI1, active compounds read low 0.982 | [6] 0.996 | S. cerevisiae deletion strains, locus YHR087W, strain rtc3, active compounds read low 1.02 | S. cerevisiae deletion strains, locus YJR043C, strain POL32, active compounds read low 0.987 | [1] 0.997 | S. cerevisiae deletion strains, locus YLR039C, strain RIC1, active compounds read low 0.976 | S. cerevisiae deletion strains, locus YLR058C, strain SHM2 (second series), active compounds read low 0.999 | S. cerevisiae deletion strains, locus YLR085C, strain ARP6, active compounds read low 0.971 | S. cerevisiae deletion strains, locus YLR262C, strain YPT6, active compounds read low 0.986 | S. cerevisiae deletion strains, locus YML094W, strain GIM5, active compounds read low 1.11 | S. cerevisiae deletion strains, locus YMR219W, strain ESC1, active compounds read low 1 | S. cerevisiae deletion strains, locus YMR263W, strain SAP30, active compounds read low 0.984 | [2] 1.01 | S. cerevisiae deletion strains, locus YNL298W, strain CLA4 (second series), active compounds read low 0.985 | S. cerevisiae deletion strains, locus YNL322C, strain KRE1, active compounds read low 1.01 | S. cerevisiae deletion strains, locus YNR030W, strain Alg12, active compounds read low 1.03 | [3] 1.04 | [4] 0.918 | S. cerevisiae deletion strains, locus YPR135W, strain CTF4, active compounds read low 1.06 | S. cerevisiae strains, strain wild type, active compounds read low 0.966

O=C(CCSc1cccs1)Nc1cccc(C(F)(F)F)c1
active: [6] 0.84 | S. cerevisiae deletion strains, locus YLR113W, strain HOG1, active compounds read low 0.711 | S. cerevisiae deletion strains, locus YPL256C, strain CLN2, active compounds read low 0.796
inactive: S. cerevisiae deletion strains, locus YAR019C, strain CDC15, active compounds read low 0.936 | S. cerevisiae deletion strains, locus YBL105C, strain PKC1, active compounds read low 0.922 | S. cerevisiae deletion strains, locus YBR135W, strain CKS1, active compounds read low 0.929 | S. cerevisiae deletion strains, locus YBR136W, strain MEC1, active compounds read low 0.911 | S. cerevisiae deletion strains, locus YBR160W, strain CDC28, active compounds read low 0.926 | S. cerevisiae deletion strains, locus YDL017W, strain CDC7, active compounds read low 0.922 | S. cerevisiae deletion strains, locus YDL028C, strain MPS1, active compounds read low 0.93 | [5] 0.921 | S. cerevisiae deletion strains, locus YDL108W, strain KIN28, active compounds read low 0.946 | S. cerevisiae deletion strains, locus YDL132W, strain cdc53, active compounds read low 0.92 | S. cerevisiae deletion strains, locus YDL214C, strain PRR2, active compounds read low 0.911 | S. cerevisiae deletion strains, locus YDR052C, strain DBF4, active compounds read low 0.948 | S. cerevisiae deletion strains, locus YDR054C, strain cdc34, active compounds read low 0.916 | S. cerevisiae deletion strains, locus YDR226W, strain ADK1, active compounds read low 0.93 | S. cerevisiae deletion strains, locus YDR477W, strain SNF1, active compounds read low 0.966 | S. cerevisiae deletion strains, locus YER123W, strain YCK3, active compounds read low 0.915 | S. cerevisiae deletion strains, locus YER133W, strain GLC7, active compounds read low 0.965 | S. cerevisiae deletion strains, locus YFL009W, strain cdc4, active compounds read low 0.945 | S. cerevisiae deletion strains, locus YFL029C, strain CAK1, active compounds read low 0.925 | S. cerevisiae deletion strains, locus YFR003C, strain YPI1, active compounds read low 0.93 | S. cerevisiae deletion strains, locus YFR019W, strain FAB1, active compounds read low 0.931 | S. cerevisiae deletion strains, locus YFR028C, strain CDC14, active compounds read low 0.952 | S. cerevisiae deletion strains, locus YGR040W, strain KSS1, active compounds read low 0.961 | S. cerevisiae deletion strains, locus YGR052W, strain FMP48, active compounds read low 0.952 | S. cerevisiae deletion strains, locus YGR092W, strain DBF2, active compounds read low 0.872 | S. cerevisiae deletion strains, locus YHR079C, strain IRE1, active compounds read low 0.853 | S. cerevisiae deletion strains, locus YHR082C, strain KSP1, active compounds read low 0.884 | S. cerevisiae deletion strains, locus YHR205W, strain SCH9, active compounds read low 0.807 | S. cerevisiae deletion strains, locus YIL147C, strain SLN1, active compounds read low 0.927 | S. cerevisiae deletion strains, locus YJL095W, strain BCK1, active compounds read low 0.888 | S. cerevisiae deletion strains, locus YJL128C, strain PBS2, active compounds read low 0.865 | S. cerevisiae deletion strains, locus YJL157C, strain FAR1, active compounds read low 0.949 | S. cerevisiae deletion strains, locus YJR016C, strain ILV3, active compounds read low 0.92 | S. cerevisiae deletion strains, locus YJR066W, strain TOR1 (second series), active compounds read low 0.992 | S. cerevisiae deletion strains, locus YJR066W, strain TOR1, active compounds read low 0.905 | S. cerevisiae deletion strains, locus YKL048C, strain ELM1, active compounds read low 0.92 | S. cerevisiae deletion strains, locus YKL067W, strain YNK1, active compounds read low 0.927 | S. cerevisiae deletion strains, locus YKL101W, strain HSL1, active compounds read low 0.911 | S. cerevisiae deletion strains, locus YKL193C, strain SDS22, active compounds read low 0.913 | S. cerevisiae deletion strains, locus YKL203C, strain TOR2, active compounds read low 1.01 | S. cerevisiae deletion strains, locus YLR133W, strain CKI1, active compounds read low 0.936 | S. cerevisiae deletion strains, locus YLR403W, strain SFP1, active compounds read low 0.965 | S. cerevisiae deletion strains, locus YML070W, strain DAK1, active compounds read low 0.891 | S. cerevisiae deletion strains, locus YMR001C, strain CDC5, active compounds read low 0.924 | S. cerevisiae deletion strains, locus YMR205C, strain PFK2 (second series), active compounds read low 0.913 | S. cerevisiae deletion strains, locus YMR277W, strain FCP1, active compounds read low 0.919 | S. cerevisiae deletion strains, locus YNL006W, strain LST8, active compounds read low 0.938 | S. cerevisiae deletion strains, locus YNL020C, strain ARK1, active compounds read low 0.923 | S. cerevisiae deletion strains, locus YNL161W, strain CBK1, active compounds read low 0.918 | S. cerevisiae deletion strains, locus YNL183C, strain NPR1, active compounds read low 0.857 | S. cerevisiae deletion strains, locus YNL207W, strain RIO2, active compounds read low 0.921 | S. cerevisiae deletion strains, locus YNL222W, strain SSU72, active compounds read low 0.923 | S. cerevisiae deletion strains, locus YNL307C, strain MCK1 (second series), active compounds read low 0.88 | S. cerevisiae deletion strains, locus YOL078W, strain AVO1, active compounds read low 0.917 | S. cerevisiae deletion strains, locus YOL136C, strain PFK27, active compounds read low 0.889 | S. cerevisiae deletion strains, locus YOR061W, strain CKA2, active compounds read low 0.927 | S. cerevisiae deletion strains, locus YOR119C, strain RIO1, active compounds read low 0.964 | S. cerevisiae deletion strains, locus YOR231W, strain MKK1, active compounds read low 0.854 | S. cerevisiae deletion strains, locus YOR329C, strain SCD5, active compounds read low 0.921 | S. cerevisiae deletion strains, locus YPL031C, strain PHO85, active compounds read low 0.961 | S. cerevisiae deletion strains, locus YPL153C, strain RAD53, active compounds read low 0.962 | S. cerevisiae deletion strains, locus YPL204W, strain HRR25, active compounds read low 0.953 | S. cerevisiae deletion strains, locus YPL209C, strain IPL1, active compounds read low 0.92 | S. cerevisiae deletion strains, locus YPR025C, strain CCL1, active compounds read low 0.932 | S. cerevisiae deletion strains, locus YPR106W, strain ISR1, active compounds read low 0.918 | S. cerevisiae deletion strains, locus YPR111W, strain DBF20, active compounds read low 0.901 | S. cerevisiae deletion strains, strain NNK1, active compounds read low 0.888 | S. cerevisiae deletion strains, strain TSCII, active compounds read low 0.921
